# Data: publication PMC7862700, “An all-to-all approach to the identification of sequence-specific readers for epigenetic DNA modifications on cytosine”
# How the values were obtained:
# Experiment in all cases: DAPPL (digital affinity profiling via proximity ligation, sequencing); 10 mM Tris-HCl pH 7.5, 50 mM NaCl, 1 mM DTT, 4% glycerol, room temperature, 30 min; GST-TFs on glutathione beads, 16-mer random dsDNA library, 0.1% formaldehyde crosslink after washing; high values mean tight binding
# Settings in all cases: protein: recombinant; tags: N-terminal GST; dsDNA, one strand shown
# FLI1 = target: T1, FLI1 (Homo sapiens, UniProt Q01543 1-452)
# T1 sequence: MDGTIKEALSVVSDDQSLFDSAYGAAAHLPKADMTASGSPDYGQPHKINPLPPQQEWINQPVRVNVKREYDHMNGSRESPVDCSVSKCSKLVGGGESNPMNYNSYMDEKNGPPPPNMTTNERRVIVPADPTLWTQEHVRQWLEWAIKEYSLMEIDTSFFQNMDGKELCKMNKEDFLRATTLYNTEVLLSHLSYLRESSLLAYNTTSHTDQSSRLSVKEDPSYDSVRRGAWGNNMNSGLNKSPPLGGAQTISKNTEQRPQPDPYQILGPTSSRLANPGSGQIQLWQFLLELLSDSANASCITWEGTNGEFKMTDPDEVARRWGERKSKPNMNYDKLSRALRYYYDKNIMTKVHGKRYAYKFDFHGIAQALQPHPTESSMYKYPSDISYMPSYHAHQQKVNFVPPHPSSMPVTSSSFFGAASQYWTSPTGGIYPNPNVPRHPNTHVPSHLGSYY
# In short: (§1)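 Human transcription factors were made in yeast as GST fusions, captured on glutathione beads and barcoded with DNA. With a tag-only sample included, the pool was incubated with 200 nmole of a random double-stranded 16-mer DNA library in Tris/NaCl/DTT/glycerol buffer at room temperature for 30 min, then crosslinked with 0.1% formaldehyde after washing, ligated by proximity, amplified and sequenced. For binding signal, each hexamer's read frequency for a factor is divided by its frequency for the tag-only sample.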
# ELK1 = target: T2, ELK1 (Homo sapiens, UniProt P19419 1-428)
# T2 sequence: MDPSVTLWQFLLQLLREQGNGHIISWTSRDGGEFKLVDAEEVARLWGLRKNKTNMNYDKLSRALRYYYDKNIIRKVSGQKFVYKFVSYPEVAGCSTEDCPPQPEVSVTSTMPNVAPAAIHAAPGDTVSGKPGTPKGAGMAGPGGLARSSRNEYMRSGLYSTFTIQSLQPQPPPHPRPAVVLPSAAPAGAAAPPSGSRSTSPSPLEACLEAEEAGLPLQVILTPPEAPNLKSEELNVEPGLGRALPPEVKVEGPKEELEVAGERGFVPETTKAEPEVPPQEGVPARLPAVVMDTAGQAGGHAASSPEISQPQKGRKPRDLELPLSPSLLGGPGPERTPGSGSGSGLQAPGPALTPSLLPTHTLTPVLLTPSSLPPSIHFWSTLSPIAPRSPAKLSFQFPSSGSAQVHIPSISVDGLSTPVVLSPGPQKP
# In short: as §1
# GABPA = target: T3, GABPA (Homo sapiens, UniProt Q06546 1-454)
# T3 sequence: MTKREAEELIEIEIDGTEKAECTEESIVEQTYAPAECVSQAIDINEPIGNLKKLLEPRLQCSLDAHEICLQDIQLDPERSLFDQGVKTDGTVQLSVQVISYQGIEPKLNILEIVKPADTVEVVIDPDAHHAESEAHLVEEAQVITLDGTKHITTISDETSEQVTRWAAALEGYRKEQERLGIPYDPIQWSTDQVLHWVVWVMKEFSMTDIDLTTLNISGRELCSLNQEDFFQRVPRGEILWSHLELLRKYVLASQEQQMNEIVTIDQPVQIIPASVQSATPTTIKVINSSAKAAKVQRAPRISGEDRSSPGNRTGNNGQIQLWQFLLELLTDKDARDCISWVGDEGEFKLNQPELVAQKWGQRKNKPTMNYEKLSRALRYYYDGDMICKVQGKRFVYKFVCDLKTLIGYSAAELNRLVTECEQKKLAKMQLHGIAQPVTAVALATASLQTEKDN
# In short: as §1
# ERG = target: T4, ERG (Homo sapiens, UniProt P11308 1-479)
# T4 sequence: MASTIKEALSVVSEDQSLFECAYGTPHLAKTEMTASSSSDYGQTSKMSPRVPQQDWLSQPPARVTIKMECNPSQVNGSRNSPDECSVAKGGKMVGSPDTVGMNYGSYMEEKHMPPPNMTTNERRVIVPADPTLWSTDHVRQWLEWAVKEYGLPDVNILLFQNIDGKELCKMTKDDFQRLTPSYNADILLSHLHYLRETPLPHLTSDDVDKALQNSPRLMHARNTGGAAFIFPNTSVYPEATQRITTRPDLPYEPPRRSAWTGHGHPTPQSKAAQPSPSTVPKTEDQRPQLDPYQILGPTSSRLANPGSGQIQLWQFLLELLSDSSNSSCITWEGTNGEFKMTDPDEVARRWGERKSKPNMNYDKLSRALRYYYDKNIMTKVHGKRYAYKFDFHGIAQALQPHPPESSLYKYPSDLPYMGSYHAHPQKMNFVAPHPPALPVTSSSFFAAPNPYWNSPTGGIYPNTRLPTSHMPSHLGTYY
# In short: as §1
# ELF1 = ELF1 (Homo sapiens, UniProt P32519 1-619)
# In short: as §1
# EHF = target: T5, EHF (Homo sapiens, UniProt Q9NZC4 1-300)
# T5 sequence: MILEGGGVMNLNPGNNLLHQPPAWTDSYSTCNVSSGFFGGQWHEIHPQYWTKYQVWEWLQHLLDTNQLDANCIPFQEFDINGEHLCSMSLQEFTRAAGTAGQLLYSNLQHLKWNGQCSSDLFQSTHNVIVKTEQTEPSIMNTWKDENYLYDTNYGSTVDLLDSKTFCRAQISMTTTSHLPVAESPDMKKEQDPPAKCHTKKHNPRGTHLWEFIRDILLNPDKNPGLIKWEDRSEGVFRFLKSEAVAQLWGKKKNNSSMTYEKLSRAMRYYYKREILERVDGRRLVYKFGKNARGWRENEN
# In short: as §1
# SPI1 = SPI1 (Homo sapiens, UniProt P17947 1-270)
# In short: as §1
# SPIB = SPIB (Homo sapiens, UniProt Q01892 1-262)
# In short: as §1
# ELK3 = target: T6, ELK3 (Homo sapiens, UniProt P41970 1-407)
# T6 sequence: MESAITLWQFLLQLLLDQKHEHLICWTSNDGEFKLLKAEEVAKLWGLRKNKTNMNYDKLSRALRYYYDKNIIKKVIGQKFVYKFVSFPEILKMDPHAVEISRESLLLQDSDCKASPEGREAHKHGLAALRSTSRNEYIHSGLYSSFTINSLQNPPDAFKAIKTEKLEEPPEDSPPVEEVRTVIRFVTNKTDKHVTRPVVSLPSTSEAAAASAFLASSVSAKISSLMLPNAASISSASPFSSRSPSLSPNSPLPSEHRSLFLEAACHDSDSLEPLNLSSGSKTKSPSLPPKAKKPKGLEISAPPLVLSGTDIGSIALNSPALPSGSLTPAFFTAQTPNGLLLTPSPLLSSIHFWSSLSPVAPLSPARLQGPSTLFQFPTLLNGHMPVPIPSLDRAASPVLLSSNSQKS
# In short: as §1
# Sequence of SPIB (Q01892 whole entry): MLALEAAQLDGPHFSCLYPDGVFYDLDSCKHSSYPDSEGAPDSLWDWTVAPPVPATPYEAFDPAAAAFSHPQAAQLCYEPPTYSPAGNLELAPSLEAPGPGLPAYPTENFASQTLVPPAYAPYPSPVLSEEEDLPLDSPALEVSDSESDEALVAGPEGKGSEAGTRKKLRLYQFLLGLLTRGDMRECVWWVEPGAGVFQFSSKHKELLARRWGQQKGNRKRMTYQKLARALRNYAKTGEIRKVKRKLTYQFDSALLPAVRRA
# Sequence of ELF1 (P32519 whole entry): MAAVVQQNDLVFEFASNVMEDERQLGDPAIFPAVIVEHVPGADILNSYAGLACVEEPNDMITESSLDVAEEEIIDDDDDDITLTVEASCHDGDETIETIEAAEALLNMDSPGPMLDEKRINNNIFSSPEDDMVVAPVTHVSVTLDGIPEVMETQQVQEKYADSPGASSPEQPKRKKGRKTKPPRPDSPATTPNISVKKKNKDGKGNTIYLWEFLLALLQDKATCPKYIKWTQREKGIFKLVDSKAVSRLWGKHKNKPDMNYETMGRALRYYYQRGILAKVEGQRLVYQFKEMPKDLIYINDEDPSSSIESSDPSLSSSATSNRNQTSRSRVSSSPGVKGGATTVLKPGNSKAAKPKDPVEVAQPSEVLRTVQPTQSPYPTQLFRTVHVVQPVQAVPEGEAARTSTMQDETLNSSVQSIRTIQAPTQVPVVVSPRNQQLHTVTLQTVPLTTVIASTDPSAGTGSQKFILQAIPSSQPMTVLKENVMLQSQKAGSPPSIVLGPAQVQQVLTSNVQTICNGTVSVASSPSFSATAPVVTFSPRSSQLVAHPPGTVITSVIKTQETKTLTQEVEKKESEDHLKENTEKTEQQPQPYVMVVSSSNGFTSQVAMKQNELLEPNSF
sequence,measurement,setting,value
TCTCCC,binding signal,FLI1,"1.66 fold enrichment (6-mer frequency, TF over GST control)"
same,binding signal,ELK1,"1.68 fold enrichment (6-mer frequency, TF over GST control)"
same,binding signal,GABPA,"1.74 fold enrichment (6-mer frequency, TF over GST control)"
same,binding signal,ERG,"1.54 fold enrichment (6-mer frequency, TF over GST control)"
same,binding signal,ELF1,"1.63 fold enrichment (6-mer frequency, TF over GST control)"
same,binding signal,EHF,"1.73 fold enrichment (6-mer frequency, TF over GST control)"
same,binding signal,SPI1,"1.47 fold enrichment (6-mer frequency, TF over GST control)"
same,binding signal,SPIB,"1.71 fold enrichment (6-mer frequency, TF over GST control)"
same,binding signal,ELK3,"1.75 fold enrichment (6-mer frequency, TF over GST control)"
CTTATT,binding signal,FLI1,"1.61 fold enrichment (6-mer frequency, TF over GST control)"
same,binding signal,ELK1,"1.39 fold enrichment (6-mer frequency, TF over GST control)"
same,binding signal,GABPA,"1.41 fold enrichment (6-mer frequency, TF over GST control)"
same,binding signal,ERG,"1.53 fold enrichment (6-mer frequency, TF over GST control)"
same,binding signal,ELF1,"1.5 fold enrichment (6-mer frequency, TF over GST control)"
same,binding signal,EHF,"1.48 fold enrichment (6-mer frequency, TF over GST control)"
same,binding signal,SPI1,"1.61 fold enrichment (6-mer frequency, TF over GST control)"
same,binding signal,SPIB,"1.44 fold enrichment (6-mer frequency, TF over GST control)"
same,binding signal,ELK3,"1.59 fold enrichment (6-mer frequency, TF over GST control)"
CTACAC,binding signal,FLI1,"1.3 fold enrichment (6-mer frequency, TF over GST control)"
same,binding signal,ELK1,"1.27 fold enrichment (6-mer frequency, TF over GST control)"
same,binding signal,GABPA,"1.34 fold enrichment (6-mer frequency, TF over GST control)"
same,binding signal,ERG,"1.34 fold enrichment (6-mer frequency, TF over GST control)"
same,binding signal,ELF1,"1.33 fold enrichment (6-mer frequency, TF over GST control)"
same,binding signal,EHF,"1.36 fold enrichment (6-mer frequency, TF over GST control)"
same,binding signal,SPI1,"1.21 fold enrichment (6-mer frequency, TF over GST control)"
same,binding signal,SPIB,"1.33 fold enrichment (6-mer frequency, TF over GST control)"
same,binding signal,ELK3,"1.27 fold enrichment (6-mer frequency, TF over GST control)"
CTCCGG,binding signal,FLI1,"1.45 fold enrichment (6-mer frequency, TF over GST control)"
same,binding signal,ELK1,"1.58 fold enrichment (6-mer frequency, TF over GST control)"
same,binding signal,GABPA,"1.68 fold enrichment (6-mer frequency, TF over GST control)"
same,binding signal,ERG,"1.64 fold enrichment (6-mer frequency, TF over GST control)"
same,binding signal,ELF1,"1.52 fold enrichment (6-mer frequency, TF over GST control)"
same,binding signal,EHF,"1.58 fold enrichment (6-mer frequency, TF over GST control)"
same,binding signal,SPI1,"1.43 fold enrichment (6-mer frequency, TF over GST control)"
same,binding signal,SPIB,"1.54 fold enrichment (6-mer frequency, TF over GST control)"
same,binding signal,ELK3,"1.6 fold enrichment (6-mer frequency, TF over GST control)"
CTAAGT,binding signal,FLI1,"1.21 fold enrichment (6-mer frequency, TF over GST control)"
same,binding signal,ELK1,"1.17 fold enrichment (6-mer frequency, TF over GST control)"
same,binding signal,GABPA,"1.26 fold enrichment (6-mer frequency, TF over GST control)"
same,binding signal,ERG,"1.18 fold enrichment (6-mer frequency, TF over GST control)"
same,binding signal,ELF1,"1.2 fold enrichment (6-mer frequency, TF over GST control)"
same,binding signal,EHF,"1.26 fold enrichment (6-mer frequency, TF over GST control)"
same,binding signal,SPI1,"1.19 fold enrichment (6-mer frequency, TF over GST control)"
same,binding signal,SPIB,"1.24 fold enrichment (6-mer frequency, TF over GST control)"
same,binding signal,ELK3,"1.16 fold enrichment (6-mer frequency, TF over GST control)"
GTCCTA,binding signal,FLI1,"1.15 fold enrichment (6-mer frequency, TF over GST control)"
same,binding signal,ELK1,"1.19 fold enrichment (6-mer frequency, TF over GST control)"
same,binding signal,GABPA,"1.22 fold enrichment (6-mer frequency, TF over GST control)"
same,binding signal,ERG,"1.14 fold enrichment (6-mer frequency, TF over GST control)"
same,binding signal,ELF1,"1.12 fold enrichment (6-mer frequency, TF over GST control)"
same,binding signal,EHF,"1.16 fold enrichment (6-mer frequency, TF over GST control)"
same,binding signal,SPI1,"1.16 fold enrichment (6-mer frequency, TF over GST control)"
same,binding signal,SPIB,"1.18 fold enrichment (6-mer frequency, TF over GST control)"
same,binding signal,ELK3,"1.12 fold enrichment (6-mer frequency, TF over GST control)"
ATCTGC,binding signal,FLI1,"1.3 fold enrichment (6-mer frequency, TF over GST control)"
same,binding signal,ELK1,"1.28 fold enrichment (6-mer frequency, TF over GST control)"
same,binding signal,GABPA,"1.47 fold enrichment (6-mer frequency, TF over GST control)"
same,binding signal,ERG,"1.37 fold enrichment (6-mer frequency, TF over GST control)"
same,binding signal,ELF1,"1.45 fold enrichment (6-mer frequency, TF over GST control)"
same,binding signal,EHF,"1.34 fold enrichment (6-mer frequency, TF over GST control)"
same,binding signal,SPI1,"1.44 fold enrichment (6-mer frequency, TF over GST control)"
same,binding signal,SPIB,"1.41 fold enrichment (6-mer frequency, TF over GST control)"
same,binding signal,ELK3,"1.34 fold enrichment (6-mer frequency, TF over GST control)"
